Results published in PubChem BioAssay AID2806 (Sanford-Burnham Center for Chemical Genomics, 2010).
About 660 (0.2%) of roughly 330,000 compounds were called active. What follows is part of a selection rich in actives, with near analogues and random picks from the rest. Unmarked numbers belong to inactive results.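 Rule for the calls: active = inhibition of at least 40% at 10 µM in the primary screen; inactive = the rest.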

Tested on: intestinal alkaline phosphatase [Mus musculus]
Assay: mouse intestinal phosphatase enzyme inhibition – biochemical, luminescence, uHTS, primary screen (AID 2806);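 note: plate controls were DMSO with enzyme for no effect and no enzyme wells for full effect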
Details: purified mouse IAP, CDP-Star luminescence, 30 min; at 10 µM; hits give high values

| Compound | inhibition |
| --- | --- |
| CCNC(=O)N1CCN(S(=O)(=O)c2ccc3c(c2)OCCCO3)CC1 | -17.6% |
| O=[N+]([O-])c1cc(Cl)cc(/C=N/NC(=S)Nc2cc(S(=O)(=O)N3CCOCC3)ccc2Cl)c1O | 40.5% (active) |
| Cn1cnc([N+](=O)[O-])c1Sc1n[nH]c(N)n1 | 7.9% |
| Clc1cccc(Cl)c1OCCOCCNCc1ccccc1 | -0.1% |
| COc1cccc2[nH]c(C(=O)NCCc3ccccc3)cc12 | -19.5% |
| O=[N+]([O-])/C(N=Nc1ccccc1)=N\Nc1ccccc1 | -0.1% |
| CCN(c1ccccc1)S(=O)(=O)c1ccc2[nH]c(=O)[nH]c2c1 | 52.1% (active) |
| C[C@H]1CN([C@@H](C)CO)C(=O)Cc2cc(NC(=O)Cc3ccccc3)ccc2O[C@H]1CN(C)S(=O)(=O)c1cccs1 | -5.4% |
| CCC(=O)Nc1c(S(=O)(=O)c2ccccc2)c2nc3ccccc3nc2n1Cc1ccccc1 | 2.7% |
| FC(F)(F)c1nnc2c3ccccc3c(Cl)nn12 | -3.6% |
| CCc1ccc(CN(C)Cc2nc(Cc3ccccc3)no2)nc1 | -1.4% |
| CC1CCCCN1S(=O)(=O)CCNC(=O)c1ccccc1 (configuration not stated) | 8.6% |
| Brc1cnc2ccccc2c1N1CCCCC1 | -0.5% |
| Clc1ccccc1CSc1nnc(-c2ccco2)c(-c2ccco2)n1 | 60.4% (active) |
| COc1cccc(CCNC(=O)c2cccc(NC(=O)C3=C(C)OCCS3)c2)c1 | -9.8% |
| Cc1ccc(CNC(=O)C2CCCN2S(=O)(=O)c2ccc3c(c2)C(C)(C)C(=O)N3C)cc1 (configuration not stated) | -1% |
| CC(C)Oc1ccc(CN2CCC(n3nccc3NC(=O)c3cccnc3)CC2)cc1 | -5.5% |
| CSCCC1NC2(C(=O)Nc3ccc(Cl)cc32)[C@@H]2C(=O)N(C3CCCC3)C(=O)[C@H]12 (some centres not stated) | 3.1% |
| CC(=O)c1c(C)n([O-])c2ccccc2[n+]1=O | 0.9% |
| O=S(=O)(c1ccc(NC(=S)NN=C(C2CC2)C2CC2)cc1)N1CCOCC1 | 37.7% |
| COc1ccccc1CNC(=O)CSc1nc(=O)n(Cc2ccncc2)c2c1CCC2 | -1.4% |
| CC(=O)c1sc(N/N=C\c2ccc(C)cc2)nc1C | 10.3% |
| O=C(CNS(=O)(=O)c1ccc2c(c1)OCCCO2)N1CCN(c2ccc(F)cc2)CC1 | -6.2% |

| Compound | inhibition |
| --- | --- |
| O=C(c1cc2ccccc2o1)N1CCN(S(=O)(=O)c2ccc(Cl)s2)CC1 | -5.4% |
| Cc1ccc(Cc2cnc(N)s2)o1 | 50.5% (active) |
| CCOc1ccc(NS(=O)(=O)c2cc(C)c(C)cc2C)cc1 | -7.7% |
| CC(C)S(=O)(=O)c1csc(NC(=O)Nc2ccc(Cl)cc2)c1Cl | -190% |
| CC(=O)Nc1ccc(S(=O)(=O)Nc2cc(C)cn(Cc3ccc(C)cc3)c2=O)cc1 | 4.9% |
| O=C(COc1cccc2ccccc12)Nc1cc(S(=O)(=O)N2CCOCC2)ccc1N1CCOCC1 | 4% |
| CCC(=O)Nc1ccc(-c2ccc(N3CCCCC3)nn2)cc1 | 6.7% |
| COc1ccc(OC)c(NC(=O)Cn2c(=O)oc3ccccc32)c1 | -4.3% |
| COc1cc(/C=N/NC(=O)CCc2n[nH]c(=O)[nH]c2=O)ccc1O | -0.9% |
| Clc1ccc(CSc2nnc3c(n2)[nH]c2ccccc23)cc1 | 12.9% |
| Cc1n[nH]c(=O)c2c(NC(=O)CSc3ccccc3F)oc(C)c12 | -5.6% |
| CCOc1ccc(NC(=O)COC(=O)C2CCC(=O)N2)c([N+](=O)[O-])c1 (configuration not stated) | 1% |
| C=CC1C(OC2OC(CO)C(O)C(O)C2O)OC=C(C(=O)OC)C1CC1CC(=O)CC(CC(=O)CCc2ccc(O)cc2)O1 (configuration not stated) | 6.5% |
| CCN(c1ccccc1)S(=O)(=O)c1cc2c(cc1C)n(C)c(=O)c(=O)n2C | -8% |
| CCCCCCCCCOC1OC(CO)C(O)C(O)C1NC(C)=O (configuration not stated) | 3.6% |
| COc1cc(C2CC(=O)Oc3cc(OC)c(OC)c(OC)c32)cc(OC)c1OC (configuration not stated) | -2.2% |
| O=C(CNS(=O)(=O)c1ccccc1)N1CCN(C(=O)c2ccco2)CC1 | 2.1% |
| COc1ccc(/C=C2/SC(=O)N(CCCCCC(=O)Nc3ccccc3C(=O)O)C2=S)cc1 | 12.6% |
| O=C(CCCN1C(=O)/C(=C/c2ccco2)SC1=S)Nc1ccccc1 | 47.8% (active) |
| CCN(CC)S(=O)(=O)c1cc(C(=O)Nc2ccccn2)ccc1C | 0.4% |
| O=C(N1CCCCC1)N1CCN(C(=O)N2CCCCC2)CC1 | -1.7% |
| O=C(CCCN1C(=O)/C(=C/c2cccs2)SC1=S)Nc1ccc(O)cc1 | 10.9% |
| Cc1ccc(OCc2nnc(NC(=O)OCC(C)C)s2)cc1 | 0.4% |

| Compound | inhibition |
| --- | --- |
| C=CCn1c(SCc2nnc(-c3ccccc3)o2)nnc1C(O)c1ccccc1 (configuration not stated) | -0.4% |
| CNS(=O)(=O)c1ccc(C(=O)NCC(=O)NCCc2ccc3c(c2)OCCO3)cc1 | -6.6% |
| Cc1ccc2c(c1)NC(=O)[C@@]1(C)[C@@H](c3ccccc3)[C@H]3COc4ccc(Cl)cc4[C@@H]3N1C2=O | -2.6% |
| CCOc1ccc2nc(Cl)c(C3CC(c4ccccc4)=NN3C(=O)c3cccs3)cc2c1 (configuration not stated) | 13.7% |
| O=[N+]([O-])c1ccc(N2CCNCC2)cc1NCc1cccnc1 | 3% |
| O=C(COc1ccccc1[N+](=O)[O-])N/N=C/c1ccc[nH]1 | 9.7% |
| O=C(Nc1ncc2c(n1)CC(c1ccco1)CC2=O)c1ccc(Cl)cc1 (configuration not stated) | 0.8% |
| CC(=O)Nc1ccc(NC(=O)C(NS(=O)(=O)c2ccc3c(c2)OCCO3)C(C)C)cc1 (configuration not stated) | 3.4% |
| COc1ccc(OC)c(-n2c(-c3ccn[nH]3)n[nH]c2=S)c1 | -6.5% |
| Cc1nc2sccn2c(=O)c1S(=O)(=O)NCCc1ccccc1 | -1.1% |
| Cc1ccc(C)c(NC(=O)CSc2nc3c(oc4ccccc43)c(=O)n2-c2ccccc2)c1 | 2.2% |
| CC(=O)Nc1ccc(C(=O)/C=C/c2ccc[nH]2)cc1 | 1.1% |
| CC(/C=C/C1(O)C(C)CC(=O)CC1(C)C)OC1OC(CO)C(O)C(O)C1O (configuration not stated) | 41.9% (active) |
| CC(=O)c1c(C)[nH]c(C(=O)NCc2ccc(C)cc2)c1C | -23.4% |
| COc1ccc(NC(=O)C2CCC(CNc3c(N4CCCCC4)c(=O)c3=O)CC2)c(OC)c1 (configuration not stated) | -14.9% |
| COc1cc(/C=C/C(=O)O)cc(S(=O)(=O)Nc2ccccc2C(=O)NCCc2ccccc2)c1OC | -5.2% |
| O=C(CCCN1C(=O)/C(=C\c2ccco2)SC1=S)Nc1cccc2ccccc12 | 47.9% (active) |
| O=C(NCc1cc(C(F)(F)F)cc(C(F)(F)F)c1)C1CC(c2cccc(F)c2)=NO1 (configuration not stated) | -2.8% |
| O=C(O)C1OC(C(=O)O)C2C1C(F)(F)C2(F)F (configuration not stated) | -3.4% |
| NS(=O)(=O)c1ccc(-c2ccc(/C=C3\SC(=O)NC3=O)o2)cc1 | 55.1% (active) |
| CCOC(=O)/C(N=Nc1cc(C(=O)O)cc(C(=O)O)c1)=C(\O)CCl | -0.2% |
| O=C(NCCOc1cccnc1)c1ccc(OC2CCN(Cc3ccccn3)CC2)cc1 | 4.2% |
| CC(=O)N1c2ccc(S(=O)(=O)N3CCC(C(=O)NC4CCCC(C)C4C)CC3)cc2CC1C (configuration not stated) | -23.1% |

| Compound | inhibition |
| --- | --- |
| NC(=O)c1ccc(Nc2ccc3c(c2)CCC3)c([N+](=O)[O-])c1 | 11.2% |
| COc1ccc(OC)c(-c2csc(NC(=O)C3=NNC(=O)CC3)n2)c1 | 11.3% |
| CC1=C(C)C(=O)OC(C(C)C2CCC3C4CC=C5CC(OC6OC(COC7OC(CO)C(O)C(O)C7O)C(O)C(O)C6O)CC(O)C5(C)C4CCC23C)C1 (configuration not stated) | 9.3% |
| COc1ccccc1-n1cn[nH]c1=S | 1.9% |
| COCC1CCN(C(=O)C2CCC(=O)N(CC3CCCCC3)C2)CC1 (configuration not stated) | 4.4% |
| NC(=O)NC(=O)CSc1nc2cc([N+](=O)[O-])ccc2n1-c1cccc(C(F)(F)F)c1 | 14.7% |
| C=CCNC(=S)NNC(=O)COc1c(Cl)cc(Cl)cc1Cl | 2.2% |
| CN(CC(=O)NNC(=O)CNC(=O)c1ccccc1Cl)S(=O)(=O)c1ccc(Cl)cc1 | -5.3% |
| NC(=O)C1CCCN(CC(=O)N2CCN(c3ccccc3)CC2)C1 (configuration not stated) | 15% |
| Nc1ccccc1Sc1cc(Cl)nnc1Cl | 2.3% |
| CCN(CC)C(=O)CS(=O)CC(=O)Nc1cc(OCCOC)c(Cl)cc1Cl (configuration not stated) | -1.1% |
| O=C(c1ccc(Cl)cc1)N1N=C(c2ccccn2)CC1(O)C(F)(F)F (configuration not stated) | -4% |
| COc1ccccc1-n1c(-c2cc(-c3ccco3)[nH]n2)n[nH]c1=S | 57.8% (active) |
| Nc1ccc(-n2nncc2-c2ccco2)cc1 | -3.6% |
| Cc1c(NC(=O)C(=O)N/N=C/c2cccs2)c(=O)n(-c2ccccc2)n1C | 5.7% |
| Oc1cc(O)c2c(c1)OC(c1ccc(O)c(O)c1)C(O)C2 (configuration not stated) | 75.1% (active) |
| CCc1ccc(Nc2ncc3c(n2)CC(c2ccco2)CC3=O)cc1 (configuration not stated) | 41.4% (active) |
| N#CC(C(N)=O)=C1CCC2(CC1)OCCCCO2 | -8.3% |
| CN(c1ccccc1)S(=O)(=O)c1ccc2[nH]c(=O)[nH]c2c1 | 6.6% |
| CCC(=O)c1ccc(OCC(=O)OCC(=O)N2CCc3ccccc3C2)cc1 | 2.5% |
| CC(C)(C)NC(=O)NC(=O)COC(=O)Cn1c(C(F)(F)F)nc2ccccc21 | 3.3% |
| COc1ccc(OC)c(Nc2nc(-c3ccc(O)c(O)c3)cs2)c1 | 68.7% (active) |
| CC(C)OC(=O)c1cc(NC(=O)C2C3CCC(O3)C2C(=O)O)cc(C(=O)OC(C)C)c1 (configuration not stated) | 7.3% |
